33 molecules from PubChem BioAssay can be followed below.

Unmarked numbers belong to inactive results. The rule behind the calls is not given here.

The test system of this test is Aerobactin synthetase IucA (Klebsiella pneumoniae hvKP1). Nature of the test: Biochemical IucA enzyme inhibition primary screen of the Spectrum library (AID 1346200).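 Note: 100% = wells without compound and 0% = wells lacking enzyme.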 The settings on record: malachite green pyrophosphate, A620, at 8 µM, active compounds read low.
As for `CCOC(=O)[C@H](CCc1ccccc1)N[C@H](C)C(=O)N1C2CCCCC2C[C@H]1C(=O)O` (stereo partly drawn), the activity remaining is 119%.

Turning to `CCN(CCCc1ccccc1)CCCc1ccccc1`, the activity remaining was 109%.

Turning to `O=c1c2ccccc2oc2ccccc12`, the activity remaining is 117%.

With `CCCCC(CC)CN1CN(CC(CC)CCCC)CC(C)(N)C1` (stereo not drawn), the activity remaining is 89.7%.

Turning to `COc1ccccc1-c1coc2cc(OC)c(OC)c(OC)c2c1=O`, the activity remaining is 116%.

For `CCOC(=O)[C@H](CCc1ccccc1)N[C@@H](C)C(=O)N1[C@H](C(=O)O)C[C@@H]2CCC[C@@H]21`, the activity remaining is 103%.

As to `CCN(CC)CCOC(=O)C(c1ccccc1)C1CCCCC1` (stereo not drawn), the activity remaining is 111%.

On to `CO[C@@H]1[C@@H](OC(N)=O)[C@@H](O)[C@H](Oc2ccc3c(O)c(NC(=O)c4ccc(O)c(CC=C(C)C)c4)c(=O)oc3c2C)OC1(C)C`, for which the activity remaining was 129%.

`COC(=O)[C@@H]1OC(=O)C2OC23[C@@]1(C)CCC1[C@]2(C)C(C[C@H](O)[C@]13C)C(C)(C)[C@H](OC(C)=O)C[C@@H]2OC(C)=O` (stereo partly drawn): the activity remaining was 111%.

For the molecule `CC(=O)NC(C(=O)O)C(C)(C)SN=O` (stereo not drawn), the activity remaining was 97%.

Regarding `CC1=C2C(=CO[C@H](C)[C@H]2C)C(=O)C(C(=O)O)=C1O`, the activity remaining was 94.3%.

Take `COc1cc(OC)c2c(=O)c(OC)c(-c3ccc(OC)c(OC)c3)oc2c1`: the activity remaining is 120%.

`COC(=O)C[C@@H]1C2(C)C(=O)[C@@H](CC3=C4CC(=O)O[C@@H](c5ccoc5)[C@]4(C)CCC32)[C@H](OC(C)=O)C1(C)C` (stereo partly drawn): the activity remaining is 112%.

In the case of `Nc1nc(/C(=C/CC(=O)O)C(=O)N[C@@H]2C(=O)N3C(C(=O)O)=CCS[C@H]23)cs1`, the activity remaining is 117%.

Take `C=CCCCCCCCCCCCC(O)CC(O)CO` (stereo not drawn) (tested in a mixture with another compound): the activity remaining was 85.4%.

In the case of `OC[C@H]1O[C@@](CO)(O[C@@H]2O[C@H](CO)[C@@H](O)[C@H](O)[C@H]2O)[C@@H](O[C@@H]2O[C@H](CO)[C@@H](O)[C@H](O)[C@H]2O)[C@@H]1O`, the activity remaining is 82.4%.

Consider `CO[C@H]1/C=C/O[C@@]2(C)Oc3c(C)c(O)c4c(O)c(c5c(nc6cc(C)ccn65)c4c3C2=O)NC(=O)/C(C)=C\C=C\[C@H](C)[C@H](O)[C@@H](C)C(O)[C@@H](C)[C@H](OC(C)=O)[C@@H]1C` (stereo partly drawn), for which the activity remaining is 110%.

On to `CCN1CCN(C(=O)NC(C(=O)N[C@@H]2C(=O)N3[C@@H]2SC(C)(C)[C@@H]3C(=O)O)c2ccccc2)C(=O)C1=O` (stereo partly drawn), for which the activity remaining is 104%.

`CC(=O)O[C@@H]1CC2C(C)(C)C(=O)C=C[C@]2(C)C2CC[C@@]3(C)[C@H](c4ccoc4)OC(=O)[C@H]4O[C@]43[C@@]21C` (stereo partly drawn): the activity remaining is 104%.

For `COc1cc(OC)c2c(=O)c(-c3ccccc3)coc2c1`, the activity remaining was 110%.

As to `COc1ccc2c3c1O[C@H]1C[C@@H](O)C=C[C@@]31CCN(C)C2`, the activity remaining is 103%.

On to `C=C1[C@H]2CC[C@@]3(C)[C@H](c4ccoc4)OC(=O)C[C@]13O[C@H]1C[C@H](O)C(C)(C)[C@H](CC(=O)OC)[C@]12C`, for which the activity remaining is 107%.

`CN(C)C(=O)Nc1ccc(Cl)c(Cl)c1`: the activity remaining is 109%.

Take `COC(=O)C[C@@H]1C2(C)C(=O)[C@@H](CC3=C4CC(O)O[C@@H](c5ccoc5)[C@]4(C)CCC32)[C@H](O)C1(C)C` (stereo partly drawn): the activity remaining was 128%.

Regarding `CC(C)CC1C(=O)N2CCC[C@H]2C2(O)O[C@](NC(=O)C3C=C4c5cccc6[nH]c(Br)c(c56)C[C@H]4N(C)C3)(C(C)C)C(=O)N12` (stereo partly drawn), the activity remaining was 113%.

With `C[n+]1cccc(C(=O)[O-])c1`, the activity remaining is 92.7%.

`O=C(/C=C/c1ccc(O)c(O)c1)OC(Cc1ccc(O)c(O)c1)C(=O)O` (stereo not drawn): the activity remaining is 116%.

For the molecule `C#C[C@]1(O)CCC2C3CCC4=Cc5oncc5C[C@]4(C)C3CC[C@@]21C` (stereo partly drawn), the activity remaining is 120%.

Turning to `CCCCOc1ccc(C(=O)CCN2CCCCC2)cc1`, the activity remaining was 96.6%.

Consider `COc1ccc(C2C(=O)c3ccccc3C2=O)cc1`, for which the activity remaining is 119%.

For the molecule `CCC(C)C(=O)O[C@H]1C[C@H](O)C=C2C=C[C@H](C)[C@H](CC[C@@H](O)C[C@@H](O)CC(=O)O)C21` (stereo partly drawn), the activity remaining was 113%.

Consider `COc1ccc2c(c1OC)C(=O)O[C@H]2[C@H]1c2c(cc3c(c2OC)OCO3)CCN1C`, for which the activity remaining was 116%.

Turning to `Cc1cccc(N(C)C(=S)Oc2ccc3ccccc3c2)c1`, the activity remaining was 116%.
